Laboratory results from PubChem BioAssay (NCATS).
Inconclusive results are not listed. Active and inactive are the calls of the source. Calls follow the shape of the dose curve; as a rule, active = well fitted curve in either direction with a large enough effect (not every such curve was filed as active); inconclusive = small, poorly fitted or top-dose-only effect, or another doubt; inactive = flat fitted curve, though single readings scatter.

Experiment: Stat Signaling Pathway (AID 446)
Conditions: ME-180 (cervical carcinoma) SIE beta-lactamase reporter, IL-6 stimulated, 5 h; series mostly up to 7.69 µM
Description: NCGC Assay Overview: The IL-6/STAT signaling pathway was assayed in ME-180 cervical carcinoma cells by a beta-lactamase reporter gene controlled by a STAT Inducible Element (SIE). This reporter is induced by IL-6 at 40 pM AC50 and inhibited by the pan JAK inhibitor, 2-(1,1-Dimethylethyl)-9-fluoro-3,6-dihydro-7H-benz[h]-imidaz[4,5-f]isoquinolin-7-one, at approximately 10 nM AC50. Plated cells were incubated overnight and on the following day, stimulated with 40 pM IL-6 for 5 hrs. The assay was screened at the AC50 of IL-6 activation to identify both inhibitors and activators of IL-6/STAT signaling.
NCGC Assay Protocol Summary: Cells were trypsinized, washed in assay medium (AM, OPTI MEM with 0.5% fetal bovine serum, 0.1 mM nonessential amino acids, 1 mM sodium pyruvate, 10mM HEPES pH 7.3, 100U/ml penicillin, and 100 ug/ml streptomycin) and suspended at 6 x 10e5/ml in AM. Approximately […] cells in 5 uL/well was dispensed into 1536 well plates and the cells were incubated overnight at 37 C. 23 nL of compound were delivered by a pin tool and 1 uL of IL-6 (40 pM final concentration in AM) was added. After centrifugation at 1000 rpm for less than a minute, plates were incubated at 37C for 5 hrs. One uL of detector mix (LiveBLAzerTM, Invitrogen) was added, the plates incubated at room temperature for 2.5 hrs, and fluorescence intensity at 460 and 530 nm emission was measured at 405 nm excitation by an Envision (Perkin Elmer) or Safire II (Tecan). Data were normalized by GeneData to the controls for AC90 stimulation (300 pM IL-6) and to AC90 inhibition (125 nM Jak inhibitor, 40 pM IL-6 in AM).
With `COc1cccc(Nc2ncc3ncc(=O)n(Cc4ccc(F)cc4)c3n2)c1` the outcome was “inactive”. For `CN(C)c1ncc2ncc(=O)n(Cc3cccs3)c2n1`, the outcome was “inactive”. In the case of `COc1ccccc1CNc1nc(-c2cccc(NS(C)(=O)=O)c2)nc2ccccc12`, the outcome is reported as “inactive”. With `Cc1cccc(CNc2ncncc2-c2ccccc2C)c1` the outcome was “inactive”. For `Cc1noc(C)c1-c1nc(N2CCN(C)CC2)c2ccccc2n1`, the outcome was “inactive”. With `CCOC(=O)C1CCCN(c2nc3ccccc3nc2C(C#N)C(=O)OC(C)C)C1` (stereo not given) the outcome was “inactive”. For `CN(Cc1ccco1)c1cc(-c2ccc3c(c2)OCO3)ncn1`, the outcome was “inactive”. In the case of `CCCCCCc1cc2cc(C(=O)NC)c(=N)oc2cc1O`, the outcome is reported as “inactive”. In the case of `COc1ncc2nc(CCc3ccccc3)c(=O)n(-c3ccccc3)c2n1`, the outcome is reported as “inactive”. For `O=c1c(CCc2ccccc2)nc2cnc(N3CCOCC3)nc2n1-c1ccccc1`, the outcome was “inactive”. For `COCCn1c(=O)c(CCc2ccccc2)nc2cncnc21`, the outcome was “inactive”. With `CN(C)C(=O)c1ccc(-c2ccc3ncnc(Nc4ccc(F)cc4)c3c2)cc1` the outcome was “inactive”. For `CN(C)C(=O)c1ccc(-c2cc(NCc3ccccc3)ncn2)cc1`, the outcome was “inactive”. For `COc1cccc(-c2nc(NC3CC3)c3ccccc3n2)c1`, the outcome was “inactive”. For `COc1ccc(CNc2cc(-c3cccc(NS(C)(=O)=O)c3)ncn2)c(OC)c1`, the outcome was “inactive”. In the case of `COc1ccc2[nH]cc(CCNc3cc(-c4cccc(C#N)c4)ncn3)c2c1`, the outcome is reported as “inactive”. With `COCCNc1ncnc2ccc(-c3ccccc3OC)cc12` the outcome was “inactive”. For `CN(C)c1ncc2nc(CCc3ccccc3)c(=O)n(Cc3cccs3)c2n1`, the outcome was “inactive”. In the case of `Clc1ccccc1NN(Cc1ccncc1)c1ccccc1Cl`, the outcome is reported as “inactive”. With `COc1ccccc1-c1ccc2ncnc(N3CCNCC3)c2c1` the outcome was “inactive”. For `N=C(N)c1ccc(N=Nc2c(O)ccc3c2[nH]c2ccccc23)cc1`, the outcome was “inactive”. For `CN1CCN(c2ncc3nc(-c4ccccc4)c(=O)n(Cc4cccs4)c3n2)CC1`, the outcome was “inactive”. In the case of `O=c1c(CCc2ccccc2)nc2cnc(Nc3ccccc3)nc2n1C[C@H]1CCCO1`, the outcome is reported as “inactive”. In the case of `COCCn1c(=O)c(-c2cccc(C#N)c2)nc2cnc(Oc3cccc(Cl)c3)nc21`, the outcome is reported as “inactive”. In the case of `COc1cccc(Nc2ncc3ncc(=O)n(CCC#N)c3n2)c1`, the outcome is reported as “inactive”. In the case of `COc1cccc(-c2ccc3ncnc(Nc4ccccc4)c3c2)c1`, the outcome is reported as “inactive”. In the case of `COc1ccc2[nH]cc(CCNc3ncncc3-c3ccccc3C)c2c1`, the outcome is reported as “inactive”. With `O=c1cnc2cnc(N3CCOCC3)nc2n1Cc1cccs1` the outcome was “inactive”. In the case of `CN(C)c1nc(-c2ccc3c(c2)OCO3)nc2ccccc12`, the outcome is reported as “inactive”. In the case of `CCC(C)n1ncn(-c2ccc(N3CCN(c4ccc(OCC5COC(Cn6cncn6)(c6ccc(Cl)cc6Cl)O5)cc4)CC3)cc2)c1=O` (stereo not given), the outcome is reported as “inactive”. For `CN1CCN(c2ncc3nc(-c4cn(C)c5ccccc45)c(=O)n(C[C@H]4CCCO4)c3n2)CC1`, the outcome was “inactive”. In the case of `Clc1ccccc1-c1ccc2ncnc(NCCN3CCOCC3)c2c1`, the outcome is reported as “inactive”. For `COc1ccccc1-c1nc(N2CCN(C)CC2)c2ccccc2n1`, the outcome was “inactive”. In the case of `COc1cccc(Nc2ncc3nc(-c4cccs4)c(=O)n(C[C@H]4CCCO4)c3n2)c1`, the outcome is reported as “inactive”. With `COc1ccc2[nH]cc(CCNc3ncnc4ccc(-c5cccc(C#N)c5)cc34)c2c1` the outcome was “inactive”. For `COc1ccc2[nH]cc(CCNc3ncnc4ccc(-c5ccccc5OC)cc34)c2c1`, the outcome was “inactive”. With `CN1CCN(c2ncc3nc(-c4cccc(C#N)c4)c(=O)n(CCc4ccccc4)c3n2)CC1` the outcome was “inactive”. For `O=C(c1cnccn1)N1CCC[C@@]2(CCN(c3cccc(-c4ccccc4)c3)C2)C1`, the outcome was “inactive”. For `CN(C)c1ncnc2ccc(-c3cccc(NS(C)(=O)=O)c3)cc12`, the outcome was “inactive”. With `FC(F)(F)c1ccccc1-c1nc(NCc2cccnc2)c2ccccc2n1` the outcome was “inactive”.
